This is a sample that favours compounds with a hit; in the whole collection about 1.5% have one here.
CRFBP-R2 agonist = agonists of human CRF-binding protein/CRF-R2 receptor complex | HEK293 CRF-R2/CRF-BP, calcium dye fluorescence (FLIPR); percent of saturating CRF peptide response | activation, % at 13.2 µM | 350,000 tested, 0.46% active | AID 588473;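 active = activation of at least 50%, plus an integration ratio under a set limit after plate pattern correction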;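 also: plate controls were neutral control wells without compound for no effect and CRF at EC100 for full effect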
TPT1 inh = C. albicans TPT1 enzyme inhibition; recombinant caTPT1, FP RNA substrate dephosphorylation; inhibition, % at 5 µM; 300,000 tested, 0.81% active;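 active = inhibition above the mean of all tested compounds plus 3 SD, set per screening campaign, cut at about 24% in these data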;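 also: plate controls were DMSO alone for no effect and ferristatin control at 100 nM for full effect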
Cardiac RTF inh = cardiac RTF calcium desensitization | IANBD-labeled cardiac RTF, Ca2+ fluorescence | inhibition, % at 7.15 µM | P19429+P45379 | 340,000 tested, 0.12% active;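 active = inhibition above the mean inhibition of all tested compounds plus 3 SD, cut at about 17% in these data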;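 also: assay run at fixed EC70 calcium of 1.6 mM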
IDE cell activ = IDE (human) activation, cell-based. activation, % at 5.96 µM. HEK cells, FAbeta-B cleavage, fluorescence polarization; 0% vehicle, 100% cell-free pure enzyme wells. P14735. 340,000 tested, 0.073% active. AID 493087;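 active = activation above the mean of all tested compounds plus 3 SD, set per screening campaign, cut at about 17% in these data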
Target sequence (P14735 whole entry, looked up): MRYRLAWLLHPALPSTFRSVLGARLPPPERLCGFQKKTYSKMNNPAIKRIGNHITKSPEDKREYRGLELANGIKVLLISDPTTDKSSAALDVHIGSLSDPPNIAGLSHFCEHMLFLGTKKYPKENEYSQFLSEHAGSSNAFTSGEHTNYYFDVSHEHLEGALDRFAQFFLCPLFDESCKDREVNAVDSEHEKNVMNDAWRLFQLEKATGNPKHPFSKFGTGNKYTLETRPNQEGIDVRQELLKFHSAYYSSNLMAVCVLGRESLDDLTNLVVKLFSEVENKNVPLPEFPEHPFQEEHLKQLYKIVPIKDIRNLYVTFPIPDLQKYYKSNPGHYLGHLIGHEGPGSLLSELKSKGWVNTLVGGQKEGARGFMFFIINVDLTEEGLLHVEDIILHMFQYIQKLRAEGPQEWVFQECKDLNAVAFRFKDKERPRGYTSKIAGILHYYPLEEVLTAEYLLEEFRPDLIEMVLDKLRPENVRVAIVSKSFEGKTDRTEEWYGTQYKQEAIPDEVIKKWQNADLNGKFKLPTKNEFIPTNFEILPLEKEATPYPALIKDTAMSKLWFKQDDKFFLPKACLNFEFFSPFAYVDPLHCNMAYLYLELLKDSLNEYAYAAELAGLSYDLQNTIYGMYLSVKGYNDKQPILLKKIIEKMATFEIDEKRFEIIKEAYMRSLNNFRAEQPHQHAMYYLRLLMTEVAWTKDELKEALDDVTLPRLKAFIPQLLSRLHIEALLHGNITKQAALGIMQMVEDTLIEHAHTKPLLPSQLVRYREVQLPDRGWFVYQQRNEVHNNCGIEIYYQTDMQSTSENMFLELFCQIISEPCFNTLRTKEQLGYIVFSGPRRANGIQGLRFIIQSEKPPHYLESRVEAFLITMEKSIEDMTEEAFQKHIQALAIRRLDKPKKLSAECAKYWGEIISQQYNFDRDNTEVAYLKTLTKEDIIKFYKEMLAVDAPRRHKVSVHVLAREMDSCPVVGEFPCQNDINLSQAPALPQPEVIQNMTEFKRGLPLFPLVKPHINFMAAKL
IDE inh = inhibits human insulin-degrading enzyme in HEK cells; P14735; 320,000 tested, 0.41% active; inhibition, % at 5.59 µM; FAbetaB cleavage, fluorescence polarization;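 active = percent inhibition above the average of all tested compounds plus 3 SD, set per screening campaign, cut at about 16% in these data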;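 also: IDE supplied by intact live HEK cells; FP after avidin binding of uncleaved biotin substrate so inhibition keeps polarization high; 0% = DMSO wells and 100% = 60 µM reference IDE inhibitor Ii1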
cardiac RTF act = cardiac RTF calcium sensitization. P19429+P45379. IANBD-labeled TnC RTF fluorescence at EC20 calcium; 0% EC20 calcium, 100% full calcium. activation, % at 7.2 µM. 340,000 tested, 0.24% active. AID 493008;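 active = activation above the mean over all tested compounds plus 3 SD, cut at about 30% in these data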;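 also: rise in fluorescence read as greater calcium sensitivity of cardiac thin filaments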
Active calls of the source: *; i = inactive; . = no result shown; + = active, no number.

SMILES	CRFBP-R2 agonist	TPT1 inh	Cardiac RTF inh	IDE cell activ	IDE inh	cardiac RTF act
O=C(Nc1ccc(Cl)cn1)C1CCCN1S(=O)(=O)c1ccc(Cl)cc1 (stereo not given)	1	2	-4	5	-5	9
O=S(=O)(Nc1nc2ccccc2nc1Nc1ccc(N2CCOCC2)cc1)c1cc(Cl)ccc1Cl	51*	-1	1	2	6	4
COc1ccc(/C=C2\Oc3cc(OC(=O)N4CCOCC4)ccc3C2=O)cc1	-1	0	-6	-5	4	2
Cc1cc(N2CCCC2)c(F)cc1/C=C\[N+](=O)[O-]	120*	.	-11	-41	.	8
CCCC1OC23CCCCC2C(C#N)(C(=N)O3)C1(C#N)C#N (stereo not given)	7	-18	-15	4	7	14
CC(=O)Oc1ccc2c(c1)Oc1cc(OC(C)=O)ccc1C21OC(=O)c2ccccc21	368*	-15	i	42*	-18	+
O=C(CN1CCN(S(=O)(=O)c2ccc(F)cc2)CC1)NCC1(N2CCOCC2)CCCCC1	0	.	-4	-7	6	-1
Cc1ccc(OCC(=O)NC2CCS(=O)(=O)C2)c(C)c1 (stereo not given)	1	.	-4	-3	.	3
CC1CCCC(C)N1C(=O)c1ccc(S(=O)(=O)NCc2ccco2)cc1 (stereo not given)	0	-2	-12	1	1	-5
CC1=CC(C)(C)N(C(=O)CSc2nnc(N)s2)c2ccccc21	53*	10	-1	2	5	2
CC[C@H](C)[C@H]1CNC(=O)C(=O)N1CC1CCN(CCCc2ccc(OC)c(OC)c2)CC1	1	.	4	1	.	-8
COc1ccc(C(=O)NCC(=O)NCC(=O)OCc2ccc(Br)cc2)cc1	-4	-4	-5	-11	7	0
CCN(CC)S(=O)(=O)c1cc(NC(=O)COC(=O)CCc2nc3ccccc3s2)ccc1C	3	0	-2	4	1	-5
Cc1nn(C)c(C(=O)NC(=S)Nc2ccccc2Br)c1Cl	93*	0	-13	-3	1	-3
CCOc1cc(/C=C2\CN(CC)C/C(=C\c3ccc(O)c(OCC)c3)C2=O)ccc1O	0	4	-1	0	2	-7
CCC1CCCCN1CC(=O)c1c(C)[nH]c2ccccc12 (stereo not given)	107*	6	-3	1	0	0
Cc1ccc(NC(=O)N/C=C/c2ccco2)c(C)c1	8	23	-2	3	-1	-2
CC1=C(C(=O)N2CCOCC2)CC(CC(=O)NC2CCCC2)C(=O)N1CCCN1CCCC1=O (stereo not given)	-1	.	.	.	.	.
FC(F)(F)c1cccc(-c2nc3nc(Cl)c(Cl)nc3[nH]2)c1	81*	13	-8	3	-1	9
CCCCn1c(=NC(=O)c2cccnc2)c(C#N)cc2c(=O)n3cccc(C)c3nc21	89*	-7	-19	11	-8	14
COc1cc(Cl)c(C)cc1NC(=O)CSc1ccc(NC(C)=O)cc1	0	4	-11	-9	18*	-6
C#CCOCCOCCOCCNc1nc(N2CCN(C(=O)CCCCCCCCCCNC(=O)[C@H]([C@@H](C)CC)n3cc(CCCCN=C(N)N)nn3)CC2)nc(N2CCN(C(=O)CCCCCCCCCCNC(=O)[C@@H]([C@H](C)O)n3cc(C)nn3)CC2)n1	-1	3	-2	51*	-1	11
CSc1nsc(/C=C/Nc2ccc(F)cc2)c1C#N	2	24	-13	-2	3	15
CCCOc1ccc(C(=O)NNC(=S)NC(=O)c2ccccc2)cc1	180*	-4	-15	-1	-1	-1
CC(=O)Nc1ccc(S(=O)(=O)NC(C)C(=O)OCC(=O)Nc2ccc(F)cc2Cl)cc1 (stereo not given)	-1	.	.	.	.	.
Cc1ccc(-c2ccccc2NC(=O)CCl)o1	3	3	-3	1	5	-4
CCOc1ccc(Br)cc1C1=CC(=O)C[C@H](c2ccc(OC)cc2)C1	163*	.	-21	5	2	5
O=C(N/N=C/C1=C(N2CCOCC2)C(=C\c2ccccc2)/CC1)Nc1ccccc1	1	-1	-16	-2	1	2
CN1c2cccc3cccc(c23)N(C)C1c1cccs1	1	-9	1	-4	0	-5

Source: PubChem (several laboratories)
